Values joined by “and” are separate entries in the source; they are usually repeats but may differ in a detail not shown here. Equal entries are not always repeated. Some compounds were tested as several samples or in several runs, with calls that do not always agree. Active and inactive are the calls of the source. The calls were made as follows: active = hit-call score of the fitted dose curve at least 0.9, where 1 is the maximum; inactive = score below 0.9.

Read-out in test [1]: Interleukin-6 (IL6), IL6 (gene 3569)
In words: BSK_CASM3C_IL6: BioMAP Diversity Plus: CASM3C Assay for Interleukin-6 (IL6) Biomarker Activity for (AID 2283040). The following applies: primary human coronary artery smooth muscle cells; actives raise or lower the signal.

Read-out in test [2]: Tissue plasminogen activator (tPA), PLAT (gene 5327)
The test can be described thus: BSK_BE3C_tPA: BioMAP Diversity Plus: BE3C Assay for Tissue plasminogen activator (tPA) Biomarker Activity (AID 2283041).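 As to outcome: tPA level quantified by ELISA one day after compound addition.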 The following applies: primary human bronchial epithelial cells; actives raise or lower the signal. In outline:
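tPA measured by ELISA 24 h after dosing human primary bronchial epithelial cells (BE3C system). Changes in either direction were fitted against DMSO. Parallel cultures were stained with SRB to flag overt cytotoxicity.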

Read-out in test [3]: Interleukin-8 (IL8), CXCL8 (gene 3576)
The test can be described thus: BSK_CASM3C_IL8: BioMAP Diversity Plus: CASM3C Assay for Interleukin-8 (IL8) Biomarker Activity (AID 2283042).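 Also: IL-8 protein level quantified by ELISA.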 The note with it: primary human coronary artery smooth muscle cells; actives raise or lower the signal.

Read-out in test [4]: Human Leukocyte Antigen - DR isotype (HLADR), HLA-DRA (gene 3122)
The test can be described thus: BSK_CASM3C_HLADR: BioMAP Diversity Plus: CASM3C Assay for Human Leukocyte Antigen - DR isotype (HLADR) Biomarker Activity (AID 2283043).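 Also: cell-surface HLA-DR protein level quantified by ELISA.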 The following applies: primary human coronary artery smooth muscle cells; actives raise or lower the signal.

Read-out in test [5]: Macrophage colony-stimulating factor (MCSF), CSF1 (gene 1435)
In words: BSK_CASM3C_MCSF: BioMAP Diversity Plus: CASM3C Assay for Macrophage colony-stimulating factor (MCSF) Biomarker Activity (AID 2283044).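 Also: M-CSF protein amount quantified by ELISA after 24 h exposure.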 The following applies: primary human coronary artery smooth muscle cells; actives raise or lower the signal.

Read-out in test [6]: Low-density lipoprotein receptor (LDLR), LDLR (gene 3949)
In words: BSK_CASM3C_LDLR: BioMAP Diversity Plus: CASM3C Assay for Low-density lipoprotein receptor (LDLR) Biomarker Activity (AID 2283045).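 Also: LDLR protein level on the cell surface quantified by ELISA.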 The following applies: primary human coronary artery smooth muscle cells; actives raise or lower the signal.

Read-out in test [7]: Monocyte Chemoattractant Protein-1 (MCP1), CCL2 (gene 6347)
In words: BSK_CASM3C_MCP1: BioMAP Diversity Plus: CASM3C Assay for Monocyte Chemoattractant Protein-1 (MCP1) Biomarker Activity (AID 2283046).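 Also: MCP-1 level quantified by ELISA 24 h after dosing.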 The note with it: primary human coronary artery smooth muscle cells; actives raise or lower the signal.

Test [8] can be described thus: BSK_CASM3C_Proliferation: Cell Proliferation Assessment in the BioMAP Diversity Plus: CASM3C Assay (AID 2283047).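 Also: sulforhodamine B total protein stain as relative cell number at 560 nm; sub-confluent cells exposed 48 h before staining; fitted both ways against DMSO so gain or loss of cell number.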 The following applies: primary human coronary artery smooth muscle cells.
Read-out in test [9]: Monokine induced gamma interferon (MIG), CXCL9 (gene 4283)
In words: BSK_CASM3C_MIG: BioMAP Diversity Plus: CASM3C Assay for Monokine induced gamma interferon (MIG) Biomarker Activity (AID 2283048).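 Also: MIG protein level measured by ELISA.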 The following applies: primary human coronary artery smooth muscle cells; actives raise or lower the signal.

Read-out in test [10]: serum amyloid A (SAA), SAA1 (gene 6288)
In words: BSK_CASM3C_SAA: BioMAP Diversity Plus: CASM3C Assay for serum amyloid A (SAA) Biomarker Activity (AID 2283049).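 Also: SAA protein level quantified by ELISA.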 The following applies: primary human coronary artery smooth muscle cells; actives raise or lower the signal.

A short description of test [11]: BSK_CASM3C_SRB: Viability Assessment in the BioMAP Diversity Plus: CASM3C Assay (AID 2283050).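 Also: total protein by SRB staining as cytotoxicity measure in parallel cultures; cells exposed to compound for 24 h.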 The note with it: primary human coronary artery smooth muscle cells.
Read-out in test [12]: Thrombomodulin, THBD (gene 7056)
The test can be described thus: BSK_CASM3C_Thrombomodulin: BioMAP Diversity Plus: CASM3C Assay for Thrombomodulin Biomarker Activity (AID 2283051).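 Also: thrombomodulin protein level measured by ELISA 24 h after dosing.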 The following applies: primary human coronary artery smooth muscle cells; actives raise or lower the signal.

Read-out in test [13]: Tissue Factor, F3 (gene 2152)
The test can be described thus: BSK_CASM3C_TissueFactor: BioMAP Diversity Plus: CASM3C Assay for Tissue Factor Biomarker Activity (AID 2283052).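 Also: cell surface tissue factor protein level read by ELISA.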 The following applies: primary human coronary artery smooth muscle cells; actives raise or lower the signal.

Read-out in test [14]: Interferon-gamma inducible Protein 10 (IP10), CXCL10 (gene 3627)
The test can be described thus: BSK_hDFCGF_IP10: BioMAP Diversity Plus: hDFCGF Assay for Interferon-gamma inducible Protein 10 (IP10) Biomarker Activity (AID 2283053). The note with it: primary human foreskin fibroblasts; actives raise or lower the signal. The gist of the method:
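ELISA quantification of IP-10 after a 24 h chemical exposure of human dermal foreskin fibroblast primary cultures. Both increases and decreases versus DMSO fitted.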

Read-out in test [15]: Urokinase-type plasminogen activator receptor (uPAR), PLAUR (gene 5329)
The test can be described thus: BSK_CASM3C_uPAR: BioMAP Diversity Plus: CASM3C Assay for Urokinase-type plasminogen activator receptor (uPAR) Biomarker Activity (AID 2283054).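 Also: cell-surface uPAR protein level quantified by ELISA.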 The note with it: primary human coronary artery smooth muscle cells; actives raise or lower the signal.

Read-out in test [16]: Vascular cell adhesion molecule 1 (VCAM1), VCAM1 (gene 7412)
The test can be described thus: BSK_CASM3C_VCAM1: BioMAP Diversity Plus: CASM3C Assay for Vascular cell adhesion molecule 1 (VCAM1) Biomarker Activity (AID 2283055).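 Also: VCAM-1 protein level quantified by ELISA on the cells.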 The note with it: primary human coronary artery smooth muscle cells; actives raise or lower the signal.

Read-out in test [17]: Collagen III, COL3A1 (gene 1281)
In words: BSK_hDFCGF_CollagenIII: BioMAP Diversity Plus: hDFCGF Assay for Collagen III Biomarker Activity (AID 2283056). The following applies: primary human foreskin fibroblasts; actives raise or lower the signal. The gist of the method: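 Human foreskin primary fibroblasts were exposed to test chemicals for 24 h, after which collagen III was quantified by ELISA. Activity was fitted bidirectionally against DMSO as negative control and baseline.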

Read-out in test [18]: Epidermal growth factor receptor (EGFR), EGFR (gene 1956)
In words: BSK_hDFCGF_EGFR: BioMAP Diversity Plus: hDFCGF Assay for Epidermal growth factor receptor (EGFR) Biomarker Activity (AID 2283057). The following applies: primary human foreskin fibroblasts; actives raise or lower the signal. The gist of the method: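 EGFR levels by ELISA in human dermal fibroblast cultures, 24 h post-treatment, fitted bidirectionally versus DMSO. Parallel wells stained with sulforhodamine B to detect overt cytotoxicity.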

Read-out in test [19]: Interleukin-8 (IL8), CXCL8 (gene 3576)
The test can be described thus: BSK_hDFCGF_IL8: BioMAP Diversity Plus: hDFCGF Assay for Interleukin-8 (IL8) Biomarker Activity (AID 2283058). The note with it: primary human foreskin fibroblasts; actives raise or lower the signal. The gist of the method: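 hDFCGF human dermal fibroblasts; 24 h chemical exposure; IL-8 by ELISA; bidirectional curve fit vs DMSO baseline; gain or loss of signal scored.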

Test [20] in a line: BSK_hDFCGF_Proliferation: Cell Proliferation Assessment in the BioMAP Diversity Plus: hDFCGF Assay (AID 2283059).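 Also: curves fitted for both rise and fall of signal versus DMSO baseline.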 The note with it: primary human foreskin fibroblasts. In outline:
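Steps: dose primary human dermal fibroblasts (foreskin); […] fix in 10% TCA; stain with 0.1% SRB; read 560 nm; fit gain or loss of signal against DMSO.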

As to `CCOC(=O)/C=C\C(=O)OCC`, the outcome in test [1], in test [2], in [3], in test [4], in test [5] and in test [6] was inactive. Also, the outcome in test [7], in test [8], in test [9], in test [10], in test [11] and in test [12] was inactive. Further, the result in [13], in test [14], in [15], in test [16], in test [17] and in test [18] was inactive. For the same compound, the outcome in test [19] and in [20] was inactive.

With `CC/C=C\CCOC(=O)c1ccccc1O`, the AC50 in [1] is 3.97 µM (active); in [2], 20 µM (active); in test [4], 32.9 µM (active); in [5], 31.6 µM (active); in test [6], 14.4 µM (active); in test [7], 20 µM (active). The AC50 was 20 µM (active) in [10]; 34.5 µM (active) in test [11]; 20 µM (active) in test [13]; 13.7 µM (active) in test [14]; 36.3 µM (active) in test [15]; 32.1 µM (active) in [16]. The AC50 in test [17] is 11.8 µM (active); in test [20], 10 µM (active). Also, the outcome in [3], in [8], in test [9], in test [12], in test [18] and in test [19] was inactive.

Consider `COc1ccc(C(=O)c2ccccc2)c(O)c1`, for which the result in test [1], in test [2], in test [3], in [4], in [5] and in test [6] was inactive. Also, the result in test [7], in test [8], in test [9], in [10], in test [11] and in test [12] was inactive. Also, the result in test [14], in test [15], in test [16], in test [17], in [18] and in test [19] was inactive. In addition, in test [20], the result was inactive. Also, the half-maximal activity concentration (AC50) in [13] is 20 µM (active).

With `C=CC(=O)OCCCCCCCC(C)C`, the outcome in test [1], in test [2], in [3], in test [4], in test [5] and in test [6] was inactive. The result in test [7], in test [8], in [9], in test [10], in test [11] and in test [12] was inactive. The result in test [13], in [14], in test [15], in [17], in [18] and in test [19] was inactive. Also, the half-maximal activity concentration (AC50) in test [16] is 20 µM (active); in [20], 9.62 µM (active).

Regarding `Oc1ccccc1Cc1ccccc1O`, the outcome in test [1], in test [3], in test [4], in [5], in test [6] and in test [7] was inactive. Besides, the result in test [8], in test [9], in [10], in test [11], in test [12] and in test [13] was inactive. The outcome in [14], in test [15], in test [16], in test [17], in test [18] and in test [19] was inactive. The half-maximal activity concentration (AC50) is 13.4 µM (active) and 10.2 µM (active) in [2]; 0.239 µM (active) in test [16]; 28.1 µM (active) and 27 µM (active) in test [20].

`Oc1ccc(/C=C/c2cc(O)cc(O)c2)cc1`: the concentration at half-maximal activity (AC50) in test [1] was 13.6 µM (active); in test [8], 10.5 µM (active); in test [10], 15.9 µM (active); in [13], 7.96 µM (active); in test [20], 17.5 µM (active). Moreover, the outcome in test [2], in test [3], in [4], in test [5], in test [6] and in test [7] was inactive. The result in test [9], in test [11], in test [12], in [14], in test [15] and in test [16] was inactive. The result in test [17], in test [18] and in test [19] was inactive.

(Values after PubChem BioAssay (EPA / NIEHS).)
